The text below walks through data of PubChem BioAssay (NCI).

Compounds without any hit were thinned out: in the full panel of roughly 83,000, 20% have a hit.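 Compound tested at a single concentration for 48 hours in 96-well plates; a percent growth value below 10 was scored as active.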 A number with no mark means an inactive call. Active and inactive are the calls of the source.

The test has as its system SF-268 CNS. Kind of test: NCI-60 one-dose screen, 48 h (100 = growth as untreated, 0 = no growth, -100 = all killed). The following applies: 10 µM unless noted.
On to `CCSc1nc(NC)c2cc(-c3ccc(C(F)(F)F)cc3)ccc2n1`, for which the growth was 103%. Consider `Cc1nc(-c2ccccc2)cc2c(O)c(C(=O)NN)[nH]c(=O)c12`, for which the growth is 96.2%. Take `Cc1ccc(S(=O)(=O)N2CCCC2CO)cc1` (stereo unspecified): the growth was 101%. To `CCOC(=O)c1cc(-c2ccc([N+](=O)[O-])cc2)n(-c2ccc(C(=O)O)c(O)c2)c1C` belongs 85.8%; to `COc1cc(CNS(=O)(=O)c2ccc(C)cc2)ccc1OCc1cn(-c2ccc(Br)cc2)nn1`, 93.8%.

With `O=C(/C=C/c1ccccc1)c1cccc(OCCCOc2cccc(C(=O)/C=C/c3ccccc3)c2)c1`, the growth was 104%. The result for `C=CCc1c(O)c(C(=O)/C=C/c2ccc(Cl)cc2)c(OC)c2ccoc12` reads 53.8%; that for `COc1ccc(-c2nc3c(c(-c4ccccc4)nn3-c3ccccc3)c(-c3ccc(N4CCOCC4)cc3)c2C#N)cc1`, 112%. To `O=C1/C(=C/c2ccc(Cl)cc2)COc2ccc(O)c(O)c21` belongs -0.809% (active). The result for `CN(C)c1ccc(Nc2cc(-c3cccc(OC(F)(F)F)c3)nc3ccc(N4CCCC4)cc23)cc1` reads -13.4% (active).

As for `O=C(c1ccc(-c2nc(CSc3nc4ccccc4s3)no2)cc1)N1CCSCC1`, the growth is 77.1%. Take `N=C(N)c1ccc(-c2ccc(-c3ccc(Cl)cc3)s2)nc1`: the growth is 57.6%. In the case of `COC(=O)c1c2c(c(C)[n+]([O-])c1C)C(=O)C=C(NCc1ccc(OC)cc1)C2=O`, the growth is -22.4% (active).

`O=C1/C(=C/c2ccc(Cl)cc2)COc2ccc(O)cc21`: the growth is 79.3%.

Regarding `Cc1cccc2c1NC(=O)C2(c1ccc(O)cc1)c1ccc(O)cc1`, the growth was 96.7%. The result for `CN1CCN(Cc2ccc3c(NNC(=O)c4ccccc4)nc4cc(F)ccc4n23)CC1` reads 19.9%; that for `COc1ccc2[nH]cc(-c3nc(-c4cn(C)c5c(Cl)nccc45)cs3)c2c1`, 73%.

With `O=C(CCc1nnc(Cn2cnc3nc[nH]c3c2=O)o1)c1nc2ncccc2[nH]1`, the growth was 96.1%. As to `CC1=Nc2cnc(Nc3ccc(OCCN4CCCCC4)cc3)nc2Nc2ccccc21`, the growth is 64.9%. To `Cc1nc2ncnc(Cl)c2[nH]1` belongs 103%; to `CC(C)(C)[Si](C)(C)O[C@H]1C(=O)C=CN2CC=C[C@@H]12`, 101% [100 µM]; to `c1cnc2[nH]cc(-c3csc(-c4cn(CCCN5CCOCC5)c5ccccc45)n3)c2c1`, 52.3%. The result for `Cc1ccccc1Cn1cnc2ccc(-c3cc(NC(=O)c4ccc(NC5CCN(C)CC5)cc4)n[nH]3)cc21` reads 69.2%; that for `COC(C(=O)[C@@H](O)[C@@H](C)O)[C@@H]1Cc2cc3cc(O[C@H]4C[C@@H](O[C@H]5C[C@@H](O)[C@H](O)C(C)O5)[C@H](O)C(C)O4)cc(O)c3c(O)c2C(=O)[C@H]1O[C@H]1C[C@@H](O[C@H]2C[C@@H](O[C@H]3C[C@@H](OC)[C@H](O)C(C)O3)[C@@H](O)C(C)O2)[C@H](O)C(C)O1` (stereo partly specified), 49.9%. For `Cc1cc(Cl)ccc1Nc1nc(C(F)(F)F)ccc1C(=O)N/N=C/c1ccc([N+](=O)[O-])cc1`, the growth is 13.8%. To `COc1cc(N2C(=O)[C@H](O)C2c2ccc(SC)cc2)cc(OC)c1OC` (stereo partly specified) belongs 28.1%; to `Fc1cc2c(cc1Cl)N(c1ncnc3ccc(-c4cnc5[nH]ncc5c4)cc13)CC2`, 57.3%. The result for `COc1ccccc1NC(=O)Cn1cc(CN2CCN(c3ccnc4cc(Cl)ccc34)CC2)nn1` reads 84%. In the case of `COc1cc(CNC(=O)CCCC/C=C/C(C)C)ccc1OCc1nnc(Nc2ccc([N+](=O)[O-])cc2)o1`, the growth was 79.7%. With `O=C(NCCCN1CCOCC1)c1cccc(N2C(=O)/C(=C/c3ccc(F)cc3)SC2=S)c1`, the growth is 94.1%. As to `O=C(CSc1nnc2n1S(=O)(=O)c1ccccc1N2c1ccccc1)Nc1nc2ccc(F)cc2s1`, the growth was 97.2%. To `N#Cc1nc(-c2ccccc2)oc1S(=O)(=O)N1CCOCC1` belongs 108%; to `CC(C)c1ccc(COCc2cc(CN3CCCC3)c(O)c3ncccc23)cc1`, 8.66% (active). To `Cc1cc(N)c2cc(NC(=O)/C=C\c3ccccc3Cl)ccc2n1` belongs -76.6% (active); to `COc1ccc(Cc2cc(-c3ccccc3)nn(Cc3ccccc3)c2=O)cc1OC`, 57%. On to `O=C1/C(=C/c2ccc(F)cc2)COc2ccc(O)cc21`, for which the growth was 90%.
